Most compounds without a hit are left out; they make up all but 1.2% or so of the library.
RGS16-Gao – modulators of RGS16 binding to Galphao, primary screen, biochemical, human proteins, multiplexed bead flow cytometry | Regulator of G-protein signaling 16 (Homo sapiens) + Guanine nucleotide-binding protein … | bead-based flow cytometry RGS16-Galphao binding, fluorescence; actives lie on both sides | binding response (% of control), % at 10 µM | 220,000 tested, 0.38% active;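 note: Galphao activated by GDP with aluminum fluoride before binding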
GSH fluor – compound fluorescence on glutathione beads, profiling panel, artefact control, biophysical, 488/530 nm, flow cytometry; GSH beads flow cytometry, compound fluorescence 488/530 nm; hits give high values; fluorescence (KMESF) at 10 µM; 190,000 tested, 0.25% active; AID 1776, 2009; in the data active = fluorescence above about 89;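 note: glutathione beads carrying GST-tagged Bcl family fusion proteins plus one bare bead set; values are compound well signal with DMSO vehicle wells as background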
RGS8-Gao – RGS8-Galphao binding modulators, primary screen, biochemical, multiplexed bead flow cytometry. actives lie on both sides. response (percent of control binding), % at 10 µM. 220,000 tested, 0.34% active. AID 1423, 2008. Guanine nucleotide-binding protein G(o) subunit alpha (Homo sapiens), P09471; in the data active = response below about 60% or above about 140%; inactive = in between;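 note: Galphao activated as the GDP aluminium fluoride complex binding bead-coupled RGS8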
Target sequence (P09471 whole entry, looked up): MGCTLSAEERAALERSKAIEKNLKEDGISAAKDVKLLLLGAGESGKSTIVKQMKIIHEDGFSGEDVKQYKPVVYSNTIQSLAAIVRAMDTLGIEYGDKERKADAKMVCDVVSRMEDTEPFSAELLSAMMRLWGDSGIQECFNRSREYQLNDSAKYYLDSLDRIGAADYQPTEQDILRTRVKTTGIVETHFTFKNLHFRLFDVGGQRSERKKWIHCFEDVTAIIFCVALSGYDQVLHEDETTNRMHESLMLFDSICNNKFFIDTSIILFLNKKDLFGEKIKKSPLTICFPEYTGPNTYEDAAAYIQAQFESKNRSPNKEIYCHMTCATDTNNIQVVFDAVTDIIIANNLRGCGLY
RGS7-Gao reg – RGS7-Galphao binding modulators, primary screen, biochemical, multiplexed bead flow cytometry. actives lie on both sides. Guanine nucleotide-binding protein G(o) subunit alpha (Homo sapiens), P09471. 220,000 tested, 0.35% active. binding response (% of control), % at 10 µM; in the data active = binding response below about 49% or above about 150%; inconclusive = no clear call, values can overlap the other calls; inactive = in between;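 note: fluorescent Galphao held in activated GDP-AlF4 state binding bead-coupled RGS7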
Avidin bead fluor – green autofluorescence of compounds with avidin beads – biophysical, 488/530 nm, flow cytometry, artefact control, profiling panel | compound fluorescence 488/530 nm; hits give high values | fluorescence (KMESF) at 10 µM | 220,000 tested, 0.38% active; in the data active = fluorescence above about 47
RGS4-Gao reg – modulators of RGS4 binding to Galphao, primary screen, biochemical, multiplexed bead flow cytometry; actives lie on both sides; binding response (% of control), % at 10 µM; 220,000 tested, 0.33% active; AID 1415, 2008; in the data active = binding response below about 49% or above about 150%; inactive = in between;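 note: fluorescent Galphao activated with aluminum fluoride binding bead-coupled RGS4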
RGS-Gao – modulators of RGS–Galpha-o binding, primary screen, biochemical, multiplexed beads, flow cytometry, RGS4/7/8/16/19; shares compounds with RGS16-Gao; multiplexed bead flow cytometry; RGS4–Galpha-o binding response, % at 10 µM; 1,600 tested, 99% active; AID 1504, 2009;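 note: fluorescently labeled Galpha-o bound to GDP with aluminium fluoride binding biotinylated RGS beads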
Target sequence (P09471 whole entry, looked up): as above
Target sequence (P49798 whole entry, looked up): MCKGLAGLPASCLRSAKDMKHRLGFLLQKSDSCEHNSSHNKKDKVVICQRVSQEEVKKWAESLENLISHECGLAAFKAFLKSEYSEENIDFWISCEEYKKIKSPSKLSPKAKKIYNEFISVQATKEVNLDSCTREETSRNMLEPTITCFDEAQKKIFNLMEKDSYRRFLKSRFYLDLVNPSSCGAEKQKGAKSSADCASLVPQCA
Biotin-avidin – disruption of biotin probe capture by avidin, counter-screen for RGS protein interaction modulators, biochemical, flow cytometry, bead-based; inhibition, % at 10 µM; 1,700 tested, under 10 active; shares compounds with RGS16-Gao; streptavidin beads, fluorescein-biotin binding;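 active = inhibition above 50%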;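 note: median green fluorescence of gated singlet beads compared with DMSO control wells; 0% = DMSO wells and 100% = complete loss of bead fluorescence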
RGS8-Gao single – RGS8-Galphao binding modulators, confirmation, biochemical, multiplexed bead flow cytometry, single concentration | shares compounds with RGS16-Gao | bead-based flow cytometry RGS8-Galphao binding, fluorescence; actives lie on both sides | binding response (% of control), % at 10 µM | 1,700 tested, 3% active | AID 1836, 2009; in the data active = binding response below about 72% or above about 130%; inactive = in between;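 note: Galphao activated as GDP AlF4 complex before binding bead RGS8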
RGS7-Gao confirm – RGS7-Galphao binding modulators, confirmation, biochemical, multiplexed bead flow cytometry, single concentration. shares compounds with RGS16-Gao. bead-based flow cytometry RGS7-Galphao binding; actives lie on both sides. response (percent of control binding), % at 10 µM. 1,700 tested, 7.8% active. AID 1837, 2009; in the data active = response below about 75% or above about 130%; inactive = in between;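 note: fluorescent Galphao activated with GDP and aluminum fluoride binding bead-coupled RGS7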
RGS16-Gao single – modulators of RGS16-Galphao protein binding, confirmation, biochemical, single concentration, multiplexed bead flow cytometry. bead-based flow cytometry; actives lie on both sides. shares compounds with RGS16-Gao. response (% of control binding), % at 10 µM. 1,700 tested, 4% active. AID 1838, 2009; in the data active = response below about 74% or above about 130%; inactive = in between;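 note: Galphao activated as the GDP aluminium fluoride complex binding bead-coupled RGS16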
RGS4-Gao single – modulators of RGS4-Galphao protein binding, confirmation, biochemical, single concentration, multiplexed bead flow cytometry | binding response (% of control), % at 10 µM | actives lie on both sides | 1,700 tested, 4% active | AID 1840, 2009 | shares compounds with RGS16-Gao; in the data active = binding response below about 74% or above about 130%; inactive = in between
RGS19-Gao single – regulators of RGS19-Galphao binding, confirmation, biochemical, single point, multiplexed bead flow cytometry. shares compounds with RGS16-Gao. bead-based flow cytometry RGS19-Galphao binding; actives lie on both sides. response (percent of control binding), % at 10 µM. 1,700 tested, 5% active. AID 1841, 2009; in the data active = response below about 50% or above about 160%; inactive = in between;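 note: 100% = no compound control and 0% = blank background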
An asterisk follows results filed as active; i = inactive; ? = inconclusive; · = not tested or not shown; [ ] = another dose, or the depositor's remark. Unless noted, the rule behind the calls is not given here.

SMILES	RGS16-Gao	GSH fluor	RGS8-Gao	RGS7-Gao reg	Avidin bead fluor	RGS4-Gao reg	RGS-Gao	Biotin-avidin	RGS8-Gao single	RGS7-Gao confirm	RGS16-Gao single	RGS4-Gao single	RGS19-Gao single
COc1ccccc1NC(=O)CCC(=O)N/N=C(/C)c1ccc(C)cc1	16*	13	80	93	7	90	90*	2	104	100	104	102	100
COC1=C/C(=C/c2c(N)n3cc(C)sc3nc2=O)C=CC1=O	131	8	104	134	24	136	·	·	·	·	·	·	·
Cc1onc(-c2ccccc2)c1C(=O)OCC(=O)Nc1ccc2c(c1)OCO2	109	8	102	99	18	111	·	·	·	·	·	·	·
COc1ccc(-c2ocnc2C(=O)Nc2ccccc2N2CCCCC2)cc1	113	16	99	230*[activator]	221*	128	128*	·	·	·	·	·	·
CCCCn1c(CN2CCN(C)CC2)nc2ccccc21	99	25	100	99	10	101	·	·	·	·	·	·	·
O=C(NCc1ccccc1)C1CCN(S(=O)(=O)N2CCOCC2)CC1	101	4	99	100	18	98	·	·	·	·	·	·	·
CC(C)COc1ccc2[nH]c3c(c2c1)CCCC3=O	336*[activator]	9	121	103	12	118	118*	0	105	105	103	101	97
COc1ccc2ccccc2c1CN1CCN(Cc2ccccc2)CC1	100	11	101	100	8	102	·	·	·	·	·	·	·
COc1ccc(/C=C/C(=O)O)cc1S(=O)(=O)N1CCC(C)CC1	109	·	97	?	6	102	·	·	·	·	·	·	·
Cc1cc(N)ccc1N1CCCC1	39	0	54*	50	1	58	58*	·	·	·	·	·	·
Cc1nc(C(F)(F)F)ccc1C(=O)N1CCCCC1	5.8*	·	31*	?	-1	3.0*	·	0	102	98	103	102	96
O=C(COc1ccccc1[N+](=O)[O-])Nc1ccc(N2CCN(C(=O)c3cccs3)CC2)cc1	99	10	100	104	2	102	·	·	·	·	·	·	·
CCC1S/C(=N/N=C/c2ccco2)N(Cc2ccccc2)C1=O (configuration not stated)	·	·	·	·	·	·	·	-1	101	105	101	102	118
CC(C)(CC(=O)O)CC(=O)NCc1c(Cl)cccc1Oc1ccccc1	105	·	103	?	6	101	·	·	·	·	·	·	·
Cc1nn(-c2cc(N3CCOCC3)ccc2[N+](=O)[O-])c(=O)c2ccccc12	101	17	100	161*[activator]	67*	110	110*	-2	106	93	106	102	105
Cc1cccc(C)c1OCCN1C(=O)NC(C)(c2ccccc2)C1=O (configuration not stated)	104	12	109	105	6	110	·	·	·	·	·	·	·
CC(C)CCN1CC(C(=O)NCCC2=CCCCC2)CC1=O (configuration not stated)	103	14	104	99	6	101	·	·	·	·	·	·	·
CCOc1ccc(CCNC(=O)C(C)n2nc(C)n3c(cc4occc43)c2=O)cc1OCC (configuration not stated)	99	14	98	97	8	96	·	·	·	·	·	·	·
COc1cc2c3c(c1OC)C1(C=CC(=O)C=C1)CC3N(C(=O)CCC(=O)O)CC2 (configuration not stated)	97	·	101	?	7	98	·	·	·	·	·	·	·
CCCCn1c(/N=C/c2ccc3c(c2)OCO3)nc2ccccc21	·	41	·	·	·	·	·	1	101	100	99	99	100
Cc1nc2c(=O)n(-c3cccc(C(F)(F)F)c3)nc(C)c2s1	103	·	102	?	5	102	·	·	·	·	·	·	·
OC[C@@H]1CCCN1Cc1cn(-c2ccccc2)nc1-c1ccc2c(c1)OCO2	97	17	102	104	4	104	·	·	·	·	·	·	·
Cn1c(SCC(=O)N2c3ccccc3CCc3ccccc32)nnc1-c1ccc(O)cc1	101	15	101	100	13	102	·	·	·	·	·	·	·
O=C(c1ccco1)N(CCC(c1ccccc1)c1ccco1)Cc1ccco1 (configuration not stated)	2.3*	20	12*	14*	-2	23*	·	2	105	91	100	93	85
COC(=O)c1ccccc1NC(=O)/C=C/C(=O)O	34*	13	86	96	8	87	87*	-2	101	102	101	101	94
CN(C)CCNC(=O)/C(=C/c1ccc(-c2ccc(Cl)cc2)o1)NC(=O)c1ccccc1	133	11	163*[activator]	186*[activator]	3	183*[activator]	·	0	103	97	100	99	89
S=c1[nH]nc(-c2ccc3ccccc3n2)n1-c1ccc(Cl)cc1	177*[activator]	12	114	119	4	110	110*	-2	91	101	92	95	99
O=C(c1cccc(F)c1)N1CCN(C(=O)c2nn3cccnc3c2Cl)CC1	107	16	104	103	8	106	·	·	·	·	·	·	·

Screening data deposited in PubChem by NMMLSC.
